Results filed as inconclusive are left out. Active and inactive are the calls of the source. Calls come from the whole dose curve; as a rule, active = well fitted cell-killing curve with a large enough effect in the repeat runs; inconclusive = weak or mixed curves; inactive = no such curve, though single readings can be large or run the other way.
Assay: qHTS assay to identify small molecule agonists of the peroxisome proliferator-activated receptor delta (PPARd) signaling pathway - cell viability counter screen (AID 743211); note: nearly all actives have a fitted effect of over 55% in size
Conditions: PPARd-bla HEK293H viability, CellTiter-Glo luminescence, 17 h; series mostly up to 62.6 µM; activity change, negative = cytotoxicity: at the top concentration
Excerpt: U.S. Tox21 Program National Center for Advancing Translational Sciences [NCATS] NIH Chemical Genomics Center [NCGC] U.S. Environmental Protection Agency [EPA] National Institutes of Environmental Health Sciences [NIEHS] National Toxicology Program [NTP] U.S. Food and Drug Administration [FDA] Tox21 Assay Overview: The peroxisome proliferator-activated receptors (PPARs) are lipid-activated transcription factors of the nuclear receptor superfamily with three distinct subtypes namely PPAR alpha, PPAR delta (PPARd) and PPAR gamma. All these subtypes heterodimerizes with Retinoid X receptor (RXR) and have different physiological functions. […] To identify the compounds that activate PPAR-delta signaling, GeneBLAzer PPAR delta UAS-bla HEK293H cell line (Invitrogen, Carlsbad, CA, USA) containing a beta-lactamase reporter gene under the control of an Upstream Activator Sequence (UAS) was used to screen the Tox21 compound library. The cytotoxicity of the Tox21 compound library against the PPARd-bla cell line was tested in parallel by measuring the cell viability using CellTiter-Glo assay (Promega, Madison, WI) in the same wells.
Tox21 Assay Protocol Summary: PPARd-bla cells were dispensed at 3000 cells/6uL/well in 1536-well black wall/clear bottom plates using a Multidrop Combi (Thermo Fisher Scientific, Waltham, MA) dispenser. After the assay plates were incubated at 37 C and 5% CO2 for 5 h, 23 nL of compounds dissolved in DMSO, positive controls or DMSO only was transferred to the assay plate by a Pintool station (Kalypsys, San Diego, CA). The assay plates were incubated at 37C for 17 h. After 1 uL of LiveBLAzerTM B/G FRET substrate was added using a Bioraptr Flying Reagent Dispenser (FRD) workstation (Beckman Coulter, Indianapolis, IN, USA), the plates were incubated at room temperature for 2 h, and fluorescence intensity was measured by an Envision plate reader (PerkinElmer, Shelton, CT). For cell viability readout that measures cytotoxicity, 3 ul/well of CellTiter-Glo reagent was added into the assay plates using a Bioraptr FRD. After 30 min incubation at room temperature, the luminescence intensity in the plates was measured using a ViewLux plate reader (PerkinElmer).
% is set by controls: 0 for no effect and ±100 for the full control effect; potency is the fitted concentration of half-maximal effect.

| Structure (SMILES) | Potency | activity change, negative = cytotoxicity |
| --- | --- | --- |
| CC[C@@H]([C@H](C)O)n1ncn(-c2ccc(N3CCN(c4ccc(OC[C@@H]5CO[C@@](Cn6cncn6)(c6ccc(F)cc6F)C5)cc4)CC3)cc2)c1=O | 29.8 µM (active) |  |
| CCCCCCCCCCCCCCCCBr |  | 9.76% [at 29.1 µM] (inactive) |
| C[C@]12CCC(=O)C=C1C=C[C@@H]1[C@@H]2CC[C@@]2(C)[C@H]1CC[C@@]21CCC(=O)O1 |  | -6.71% (inactive) |
| COC(=O)[C@@H]1CC2=CC(=O)CC[C@]2(C)[C@@]23O[C@@H]2C[C@@]2(C)[C@@H](CC[C@@]24CCC(=O)O4)[C@H]13 |  | 13.7% (inactive) |
| CC(C)C(=O)O |  | 3.46% (inactive) |
| Cc1cc(O)c2c(O)c3c(O)cccc3cc2c1 |  | -17.9% (inactive) |
| O=C(O)c1cccc(O)c1 |  | -1.27% [at 81.1 µM] (inactive) |
| OC/C(Br)=C(\Br)CO |  | 0.387% (inactive) |
| Cc1cc(O)c(C(C)C)cc1Cl | inactive |  |
| CC(=O)CC(c1ccc([N+](=O)[O-])cc1)c1c(O)c2ccccc2oc1=O (stereo not given) |  | 2.08% (inactive) |
| CCc1cccc(N(C)C(N)=Nc2cccc3ccccc23)c1 |  | -18.1% (inactive) |
| CC(=O)[C@H]1CC[C@H]2[C@@H]3C[C@H](C)C4=CC(=O)CC[C@]4(C)[C@H]3[C@@H](O)C[C@]12C |  | -0.508% (inactive) |
| O=C(CS)OCCOC(=O)CS |  | -19.6% (inactive) |
| CCCCC(=O)O[C@]1(C(=O)CO)[C@@H](C)C[C@H]2[C@@H]3CCC4=CC(=O)C=C[C@]4(C)[C@@]3(F)[C@@H](O)C[C@@]21C |  | 0.0988% (inactive) |
| c1cnc2c(n1)CCCC2 |  | 9.32% (inactive) |
| C=CCOC(=O)/C=C\C(=O)OCC=C |  | 0.116% [at 81.1 µM] (inactive) |
| O=C(C(=O)c1ccccc1)c1ccccc1 |  | 3.26% (inactive) |
| NC(=O)Nc1ccc(Cl)c(Cl)c1 |  | -1.14% (inactive) |
| O=C(NCCCN1CCOCC1)c1ccc(Cl)cc1 |  | 1.63% (inactive) |
| Oc1cc(O)c(Cl)cc1Cl |  | -5.85% [at 81.1 µM] (inactive) |

| Structure (SMILES) | Potency | activity change, negative = cytotoxicity |
| --- | --- | --- |
| NCC1CCCC(CN)C1 (stereo not given) |  | -15.8% (inactive) |
| O=C(CCCCCCC(=O)Nc1ccccc1)NO |  | -9.19% (inactive) |
| CN(C)CCOC1=Cc2ccccc2Sc2ccc(Cl)cc21 | 26.6 µM (active) |  |
| CNC(=S)NC |  | -25.3% (inactive) |
| COC(=O)c1cc(S(N)(=O)=O)ccc1OC |  | 0.109% (inactive) |
| Cc1cnc(C)c(C)n1 |  | -3.73% [at 81.1 µM] (inactive) |
| CCCOC(=O)c1ccc(C(=O)OCCC)nc1 |  | 1.26% (inactive) |
| CC1(C)C(=O)N(Br)C(=O)N1Cl |  | 3.37% (inactive) |
| CO/N=C1\CN(c2nc3c(cc2F)c(=O)c(C(=O)O)cn3C2CC2)CC1CN (stereo not given) |  | -8.73% (inactive) |
| CCCCCCCC/C=C\CCCCCCCC(=O)OC |  | -0.863% (inactive) |
| C=CC(=O)NCOCC(C)C |  | 1.11% (inactive) |
| O=C(O)c1ccccc1NCCc1ccccc1 |  | 5.21% (inactive) |
| OC(CCCN1CCCCC1)(c1ccccc1)c1ccccc1 |  | -17.3% (inactive) |
| C[C@@H]1C[C@H]2[C@@H]3CCC4=CC(=O)C=C[C@]4(C)[C@@]3(F)[C@@H](O)C[C@]2(C)[C@@]1(O)C(=O)CO |  | 7.88% [at 81.1 µM] (inactive) |
| O=C(O)C(Cc1cc(I)c(O)c(I)c1)c1ccccc1 (stereo not given) |  | -11.5% (inactive) |
| O=C(CCCN1CCN(c2ccc(F)cc2)CC1)NC1c2ccccc2CSc2ccccc21 (stereo not given) | 9.44 µM (active) |  |
| O=C(N[C@@H](c1ccccc1)[C@@H]1CCCCN1)c1cccc(C(F)(F)F)c1Cl | 27.5 µM (active) |  |
| CCOC(=O)N1CCC(n2c(=O)[nH]c3cc(Cl)ccc32)CC1 |  | -7.03% (inactive) |
| Nc1ccc(S(=O)(=O)O)c(N)c1 |  | 0.228% (inactive) |
| O=C(CCCCCCCCC#CI)Oc1ccccc1 |  | 3.8% (inactive) |

Reference: PubChem BioAssay (Tox21)
